From PubChem BioAssay (Tox21)
Inconclusive results are not listed. Some compounds were tested as several samples or in several runs, with calls that do not always agree. Activity calls are given as the source filed them. Unless noted, the call rests on the fitted dose curve.

Columns and labels:
[1] = qHTS assay to identify small molecule antagonists of the estrogen related receptor (ERR) signaling pathway (AID 1224819; active means well fitted curve in the direction sought with a large enough effect in the repeat runs; an effect the other way counts as inactive or inconclusive; further: potency means the concentration at half of the fitted maximal effect; nearly all actives have a fitted effect of over 50% in size)
Outline: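 ERR reporter cells were plated at 2,000 cells/well and left 6 h at 37 C/5% CO2 before pin-tool transfer of compounds in DMSO. After 18 h at 37 C, One-Glo was added and luminescence was read 30 min later at room temperature.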

[2] = qHTS assay to identify small molecule agonists of the estrogen related receptor (ERR) signaling pathway (AID 1224820; active means well fitted curve in the direction sought with a large enough effect in the repeat runs; an effect the other way counts as inactive or inconclusive; further: on the % scale 0 is the no-effect control and ±100 the full control effect)
Outline: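 Cells: ERR line from NTP, 2,000/well. Pre-incubation 6 h, 37 C/5% CO2. Compound (DMSO) pin transfer, 18 h 37 C. One-Glo, 30 min RT, luminescence.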

[3] = qHTS assay to identify small molecule agonists of the estrogen related receptor signaling pathway with the pleiotropic PPARgamma coactivator (PGC) (AID 1224823; active means well fitted curve in the direction sought with a large enough effect in the repeat runs; an effect the other way counts as inactive or inconclusive; further: on the % scale 0 is the no-effect control and ±100 the full control effect)
Outline: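 Steps: plate PGC/ERR cells at 2,000 cells/well; incubate 6 h, 37 C/5% CO2; pin-transfer compounds (DMSO); incubate 18 h, 37 C; add One-Glo; 30 min RT; read luminescence.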

Aromatase (Homo sapiens) = Aromatase (Homo sapiens) (UniProt P11511); assay: qHTS assay to identify aromatase inhibitors (AID 743083; active means well fitted curve in the direction sought with a large enough effect in the repeat runs; an effect the other way counts as inactive or inconclusive; further: nearly all actives have a fitted effect of over 55% in size; further: potency means the concentration at half of the fitted maximal effect)
[4] = molecular target: Nuclear receptor subfamily 1 group I member 3 (Homo sapiens) (UniProt Q14994); assay: qHTS assay to identify small molecule agonists of the constitutive androstane receptor (CAR) signaling pathway (AID 1224839; active means well fitted curve in the direction sought with a large enough effect in the repeat runs; an effect the other way counts as inactive or inconclusive;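 further: HepG2 cells stably carrying human CAR and a CYP2B6 luciferase reporter; on the % scale 0 is the no-effect control and ±100 the full control effect; nearly all actives have a fitted effect of over 15% in size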)
Outline: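 HepG2 cells stably co-transfected with hCAR and a CYP2B6-2.2kb luciferase reporter; compounds at 15 concentrations with 0.75 uM PK11195 present. After 24 hr at 37 C, luciferase read by ONE-Glo luminescence.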

[5] = qHTS assay to identify small molecule agonists of the estrogen related receptor signaling pathway with the pleiotropic PPARgamma coactivator (PGC) from Tox21 10K library (AID 1224842; active means well fitted curve in the direction sought with a large enough effect in the repeat runs; an effect the other way counts as inactive or inconclusive; further: nearly all actives have a fitted effect of over 15% in size; further: potency means the concentration at half of the fitted maximal effect)
Outline: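 PGC/ERR reporter cells (NTP line) were seeded 2,000 per well, rested 6 h at 37 C/5% CO2, then pin-dosed with compounds in DMSO for 18 h at 37 C; luciferase read by One-Glo luminescence after 30 min at room temperature.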

[6] = qHTS assay to identify small molecule agonists of H2AX (AID 1224845; active means well fitted activation curve with a large enough effect in the signal ratio in the repeat runs, not every such curve was filed as active; the % refers to the signal ratio; further: on the % scale 0 is the no-effect control and ±100 the full control effect)
Outline: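 Wild-type CHO-K1 cells plated overnight, then exposed 3 hr at 37C to compounds at 15 concentrations (0.76% DMSO). Lysed, then HTRF anti-pH2AX(S139)-cryptate/anti-H2AX-d2 detection after 24 hr at room temperature; emissions 665 and 620 nm.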

[7] = molecular target: Acetylcholinesterase (Homo sapiens) (UniProt P22303); assay: Acetylcholinesterase (AChE) small molecule antagonists: colormetric cell-based qHTS assay (AID 1347395); further: nearly all actives have a fitted effect of over 30% in size; further: potency means the concentration at half of the fitted maximal effect
Outline: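 SH-SY5Y cells attached overnight, exposed to compound 30 min at 37 C, then given DTNB/acetylthiocholine; after 90 min at 37 C, colorimetric thiocholine read gives cellular AChE activity.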

[8] = molecular target: Acetylcholinesterase (Homo sapiens) (UniProt P22303); assay: Acetylcholinesterase (AChE) small molecule antagonists: enzyme-based qHTS assay (AID 1347397); conditions: Potency: AChE enzyme activity inhibition; outcome: AChE enzyme activity inhibition; further: on the % scale 0 is the no-effect control and ±100 the full control effect; nearly all actives have a fitted effect of over 55% in size
Outline: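 Human recombinant acetylcholinesterase; substrate acetylthiocholine; thiocholine quantified with DTNB (colorimetric). Compound preincubation 30 min RT; reaction 10 min RT.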

[9] = molecular target: Acetylcholinesterase (Homo sapiens) (UniProt P22303); assay: Acetylcholinesterase (AChE) small molecule antagonists: fluorescence cell-based qHTS assay (AID 1347398); conditions: Potency: AChE activity; outcome: AChE activity; further: on the % scale 0 is the no-effect control and ±100 the full control effect; nearly all actives have a fitted effect of over 50% in size
Outline: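 Thiocholine generated from acetylthiocholine by SH-SY5Y cell AChE is detected with Thiolite Green (Ex/Em 490/520 nm) after 40 min at room temperature, following 30 min compound pretreatment at 37 C.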

[10] = molecular target: Acetylcholinesterase (Homo sapiens) (UniProt P22303); assay: Acetylcholinesterase (AChE) small molecule antagonists: enzyme-based qHTS assay with human liver microsomes (AID 1347399); conditions: Potency: qHTS inhibition; outcome: qHTS inhibition; further: on the % scale 0 is the no-effect control and ±100 the full control effect; nearly all actives have a fitted effect of over 60% in size
Outline: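 Recombinant human AChE (50 mU/mL in the enzyme mix) and human liver microsomes (0.25 mg/mL final) were preincubated with compound and NADPH (0.25 mg/mL final) for 30 min at 37 C. Acetylthiocholine/DTNB was then added; thiocholine was read colorimetrically after 10 min at room temperature.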

[11] = qHTS assay to identify small molecule antagonists of the estrogen related receptor (ERR) signaling pathway from Tox21 library - cell viability counter screen (AID 1224834; active means well fitted curve in the direction sought with a large enough effect in the repeat runs; an effect the other way counts as inactive or inconclusive; further: on the % scale 0 is the no-effect control and ±100 the full control effect; nearly all actives have a fitted effect of over 30% in size)
Outline: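 ERR reporter cells were plated 6 h before compound addition, then exposed to test compounds in DMSO for 17.5 h at 37 C. Viability was read as CellTiter-Fluor fluorescence after a 30-minute incubation at 37 C.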

[12] = qHTS assay to identify small molecule antagonists of the estrogen related receptor signaling pathway with the pleiotropic PPARgamma coactivator (PGC) from Tox21 10K library - cell viability counter screen (AID 1224840; active means well fitted cell-killing curve with a large enough effect in the repeat runs, not every such curve was filed as active; further: on the % scale 0 is the no-effect control and ±100 the full control effect; nearly all actives have a fitted effect of over 40% in size)
Outline: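 PGC/ERR cells were seeded at 2,000 cells/well and left 6 hours at 37 C/5% CO2 before pin-tool addition of compounds in DMSO. After 17.5 hours at 37 C, CellTiter-Fluor was added and fluorescence read 30 minutes later.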

[13] = qHTS assay to identify small molecule antagonists of the estrogen related receptor signaling pathway with the pleiotropic PPARgamma coactivator (PGC) from Tox21 10K library (AID 1224841; call rule not given here; further: on the % scale 0 is the no-effect control and ±100 the full control effect; actives are mostly falling curves and most rising ones were filed inactive; nearly all actives have a fitted effect of over 50% in size)
Outline: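 PGC/ERR reporter cells were seeded at 2,000 cells/well and held 6 hours at 37 C/5% CO2 before pin-tool addition of compounds in DMSO. After 18 hours at 37 C, One-Glo was added and luminescence read after 30 minutes at room temperature.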

[14] = qHTS assay to identify small molecule antagonists of the estrogen related receptor (ERR) signaling pathway from Tox21 library (AID 1224848; active means well fitted curve in the direction sought with a large enough effect in the repeat runs; an effect the other way counts as inactive or inconclusive; further: on the % scale 0 is the no-effect control and ±100 the full control effect; nearly all actives have a fitted effect of over 50% in size)
Outline: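 Screening used an ERR reporter line supplied by NTP, exposed for 18 h at 37 C to library compounds delivered in DMSO. Signal was luciferase luminescence developed with ONE-Glo at room temperature for 30 min.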

[15] = qHTS assay to identify small molecule agonists of the estrogen related receptor (ERR) signaling pathway from Tox21 library (AID 1224849); conditions: ERR reporter cell line, ONE-Glo luciferase, 18 h; at 92.4 µM (top of the series) unless noted; further: on the % scale 0 is the no-effect control and ±100 the full control effect; nearly all actives have a fitted effect of over 15% in size
Outline: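 ERR reporter cell line (NTP) seeded, rested 6 h at 37 C/5% CO2, then pinned with Tox21 compounds in DMSO. After 18 h at 37 C, ONE-Glo luciferase luminescence was read following 30 min at room temperature.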

[16] = qHTS assay for small molecule agonists of the p53 signaling pathway (AID 651631); further: on the % scale 0 is the no-effect control and ±100 the full control effect; nearly all actives have a fitted effect of over 15% in size
Outline: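 HCT-116 cells carrying a beta-lactamase reporter under p53 response elements were dosed with compound for 16 h at 37 °C. LiveBLAzer B/G FRET substrate was then added for 2 h at room temperature, and fluorescence intensity was read to detect pathway agonism.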

[17] = molecular target: Aryl hydrocarbon receptor (Homo sapiens) (UniProt P35869); assay: qHTS assay to identify small molecule that activate the aryl hydrocarbon receptor (AhR) signaling pathway (AID 743085; active means well fitted curve in the direction sought with a large enough effect in the repeat runs; an effect the other way counts as inactive or inconclusive)
Outline: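 HepG2 cells stably carrying a 20-DRE firefly luciferase reporter (HG2L7.5c1) treated with compound for 24 hr at 37C. Luciferase read by ONE-Glo luminescence, with CellTiter-Fluor viability read first.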

[18] = Caspase-3/7 induction in HepG2 cells by small molecules, qHTS assay (AID 1346978; active means well fitted curve in the direction sought with a large enough effect in the repeat runs; an effect the other way counts as inactive or inconclusive)
Outline: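 Wild-type HepG2 cells (2,000/well) were settled 5 h at 37 C, 5% CO2, then exposed to compounds in DMSO for 17 h. Caspase-3/7 activity was read by luminescence 30 min after adding Caspase-Glo 3/7 reagent at room temperature.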

[19] = qHTS assay to identify small molecule agonists of the hypoxia (HIF-1) signaling pathway (AID 1224846; active means well fitted activation curve with a large enough effect in the signal ratio in the repeat runs, not every such curve was filed as active; the % refers to the signal ratio; further: on the % scale 0 is the no-effect control and ±100 the full control effect)
Outline: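 HRE-bla ME-180 cells (beta-lactamase reporter under hypoxia response element) were plated at 2,000 cells/well in medium with 0.5% dialyzed FBS, rested 5 hrs, then given compounds in DMSO for 17 hrs at 37C, 5% CO2. Reporter induction was read with CCF4-AM FRET substrate.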

[20] = molecular target: Thyrotropin receptor (Homo sapiens) (UniProt P16473); assay: qHTS assay to identify small molecule antagonists of the thyroid stimulating hormone receptor (TSHR) signaling pathway (AID 1259385); further: on the % scale 0 is the no-effect control and ±100 the full control effect; nearly all actives have a fitted effect of over 20% in size
Outline: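 TSHR-HEK293 cells were plated and held 18 h at 37C/5% CO2, then given compound plus Ro20-1724 and stimulated with TSH at 1.5 ng/mL final. After 30 min at room temperature, cAMP was detected with cAMP-d2/anti-cAMP-cryptate (1 h) by fluorescence.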

Acetylcholinesterase (Homo sapiens), sequence (P22303 whole entry, looked up): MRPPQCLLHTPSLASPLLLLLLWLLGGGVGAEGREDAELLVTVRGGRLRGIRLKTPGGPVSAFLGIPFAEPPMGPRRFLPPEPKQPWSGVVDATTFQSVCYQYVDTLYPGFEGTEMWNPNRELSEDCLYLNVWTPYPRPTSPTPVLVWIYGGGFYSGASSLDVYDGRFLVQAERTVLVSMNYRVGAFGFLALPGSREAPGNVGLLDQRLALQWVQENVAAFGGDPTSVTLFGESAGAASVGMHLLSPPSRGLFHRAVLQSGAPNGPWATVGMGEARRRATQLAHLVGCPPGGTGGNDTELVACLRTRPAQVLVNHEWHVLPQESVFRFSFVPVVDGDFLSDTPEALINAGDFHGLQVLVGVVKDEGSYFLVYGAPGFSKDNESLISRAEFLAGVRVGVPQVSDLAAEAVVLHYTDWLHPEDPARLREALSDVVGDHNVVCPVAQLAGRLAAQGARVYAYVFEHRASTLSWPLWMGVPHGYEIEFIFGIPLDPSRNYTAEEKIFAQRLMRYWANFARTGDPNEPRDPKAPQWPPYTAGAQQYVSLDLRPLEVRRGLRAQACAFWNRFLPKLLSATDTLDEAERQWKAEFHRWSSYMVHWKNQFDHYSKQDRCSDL
Aromatase (Homo sapiens), sequence (P11511 whole entry, looked up): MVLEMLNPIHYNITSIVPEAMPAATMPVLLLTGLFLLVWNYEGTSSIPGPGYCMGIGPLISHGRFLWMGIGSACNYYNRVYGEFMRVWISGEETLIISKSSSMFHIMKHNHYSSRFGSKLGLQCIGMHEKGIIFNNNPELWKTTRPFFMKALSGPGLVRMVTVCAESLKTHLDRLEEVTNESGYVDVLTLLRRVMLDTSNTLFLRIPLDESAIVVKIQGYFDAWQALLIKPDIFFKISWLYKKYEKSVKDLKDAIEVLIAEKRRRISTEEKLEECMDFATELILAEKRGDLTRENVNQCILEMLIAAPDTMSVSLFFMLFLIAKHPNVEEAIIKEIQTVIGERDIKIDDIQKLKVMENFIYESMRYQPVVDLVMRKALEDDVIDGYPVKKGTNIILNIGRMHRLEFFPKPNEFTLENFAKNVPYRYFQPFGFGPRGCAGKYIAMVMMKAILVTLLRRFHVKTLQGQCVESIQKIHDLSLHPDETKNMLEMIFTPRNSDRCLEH
Aryl hydrocarbon receptor (Homo sapiens), sequence (P35869 whole entry, looked up): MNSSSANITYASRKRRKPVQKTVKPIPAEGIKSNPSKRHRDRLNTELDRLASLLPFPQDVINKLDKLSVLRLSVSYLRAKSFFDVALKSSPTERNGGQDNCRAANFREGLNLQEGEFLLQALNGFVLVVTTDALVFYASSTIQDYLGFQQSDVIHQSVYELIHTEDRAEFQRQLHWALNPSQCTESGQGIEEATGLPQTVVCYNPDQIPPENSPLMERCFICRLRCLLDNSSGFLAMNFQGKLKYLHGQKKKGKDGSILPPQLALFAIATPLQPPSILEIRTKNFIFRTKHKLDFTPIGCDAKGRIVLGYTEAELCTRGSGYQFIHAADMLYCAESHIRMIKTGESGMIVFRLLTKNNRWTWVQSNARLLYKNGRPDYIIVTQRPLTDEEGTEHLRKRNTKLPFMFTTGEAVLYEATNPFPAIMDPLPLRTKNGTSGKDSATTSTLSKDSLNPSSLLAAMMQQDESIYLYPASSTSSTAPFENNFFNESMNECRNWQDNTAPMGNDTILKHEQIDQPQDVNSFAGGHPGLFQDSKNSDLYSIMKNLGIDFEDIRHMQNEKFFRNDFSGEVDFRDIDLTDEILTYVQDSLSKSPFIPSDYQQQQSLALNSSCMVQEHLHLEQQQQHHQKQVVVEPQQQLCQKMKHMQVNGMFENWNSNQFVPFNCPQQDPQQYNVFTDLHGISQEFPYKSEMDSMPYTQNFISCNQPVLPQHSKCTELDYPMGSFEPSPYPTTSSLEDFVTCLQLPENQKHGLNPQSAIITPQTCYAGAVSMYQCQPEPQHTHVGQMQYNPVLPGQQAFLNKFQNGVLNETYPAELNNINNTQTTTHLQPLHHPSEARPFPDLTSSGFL
Thyrotropin receptor (Homo sapiens), sequence (P16473 whole entry, looked up): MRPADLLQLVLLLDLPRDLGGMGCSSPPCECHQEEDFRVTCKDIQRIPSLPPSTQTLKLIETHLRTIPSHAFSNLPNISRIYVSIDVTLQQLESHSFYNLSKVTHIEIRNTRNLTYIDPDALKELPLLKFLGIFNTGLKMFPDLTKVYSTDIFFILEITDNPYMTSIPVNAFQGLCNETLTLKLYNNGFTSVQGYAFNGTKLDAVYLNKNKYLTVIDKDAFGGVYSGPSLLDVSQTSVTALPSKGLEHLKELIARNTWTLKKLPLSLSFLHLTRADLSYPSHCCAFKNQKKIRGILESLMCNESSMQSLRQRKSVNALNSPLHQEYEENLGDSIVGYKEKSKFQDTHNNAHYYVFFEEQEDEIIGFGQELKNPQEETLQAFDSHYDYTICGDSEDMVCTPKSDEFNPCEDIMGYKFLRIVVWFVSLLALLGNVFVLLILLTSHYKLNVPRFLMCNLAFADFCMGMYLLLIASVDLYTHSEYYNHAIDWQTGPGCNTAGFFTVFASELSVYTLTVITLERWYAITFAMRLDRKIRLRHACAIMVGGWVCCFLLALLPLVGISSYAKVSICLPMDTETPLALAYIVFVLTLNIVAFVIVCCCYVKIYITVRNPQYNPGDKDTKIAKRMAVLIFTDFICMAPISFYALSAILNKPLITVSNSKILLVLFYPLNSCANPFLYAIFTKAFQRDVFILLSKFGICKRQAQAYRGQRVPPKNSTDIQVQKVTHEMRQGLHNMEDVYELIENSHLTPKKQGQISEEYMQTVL
Nuclear receptor subfamily 1 group I member 3 (Homo sapiens), sequence (Q14994 whole entry, looked up): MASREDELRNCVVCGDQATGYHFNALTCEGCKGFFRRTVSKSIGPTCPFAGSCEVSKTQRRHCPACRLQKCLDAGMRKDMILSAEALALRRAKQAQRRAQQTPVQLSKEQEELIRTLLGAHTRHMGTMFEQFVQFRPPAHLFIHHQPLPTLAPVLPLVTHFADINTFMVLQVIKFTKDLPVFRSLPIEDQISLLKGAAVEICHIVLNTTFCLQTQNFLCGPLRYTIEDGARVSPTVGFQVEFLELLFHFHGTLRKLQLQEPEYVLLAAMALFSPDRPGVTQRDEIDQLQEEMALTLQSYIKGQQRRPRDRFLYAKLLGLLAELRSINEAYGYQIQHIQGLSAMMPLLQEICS

Clc1ccc(C(c2ccc(Cl)cc2)n2cc[n+](CC(OCc3ccc(Cl)cc3Cl)c3ccc(Cl)cc3Cl)c2)cc1 (configuration not stated)
active: Potency [1] 19.6 µM
inactive: Potency [2] | Potency [3]

Clc1nc(Cl)c(Cl)c(Cl)c1Cl
inactive: Potency (Aromatase (Homo sapiens)) | Potency [4] | Potency [5] | Potency [6] | Potency [7] | Potency [8] | Potency [9] | Potency [10]

CCC1C(=O)OCC1Cc1cncn1C (configuration not stated)
inactive: Potency [11] | Potency [12] | Potency [13] | Potency [5] | Potency [14] | activity change, positive = activation [15] 4.65% [at 42.5 µM] | Potency [7] | Potency [8] | Potency [9] | Potency [10]

O=P(OC(CCl)CCl)(OC(CCl)CCl)OC(CCl)CCl
inactive: Potency [16] | Potency [17] | Potency [5] | Potency [6] | Potency [18] | Potency [7] | Potency [8] | Potency [9] | Potency [10]

N#CCCNCCC#N
inactive: Potency (Aromatase (Homo sapiens)) | Potency [17] | outcome [19] | Potency [20] | Potency [7] | Potency [8] | Potency [9] | Potency [10]

NC(=Nc1ccccc1)Nc1ccccc1
active: Potency (Aromatase (Homo sapiens)) 23.7 µM | Potency [5] 12.2 µM | activity change, positive = activation [15] 17.6%
inactive: Potency [16] | Potency [18] | Potency [8] | Potency [9] | Potency [10]
63.3 µM (active) and inactive: Potency [7]
